The source of these data is PubChem BioAssay (Tox21).

Records with an inconclusive call do not appear. Calls of active or inactive are those of the source. The call rests on the fitted dose curve; in most records, active means well fitted cell-killing curve with a large enough effect in the repeat runs; inconclusive means weak or mixed curves, or effect the other way; inactive means flat fitted curve, though single readings scatter.
On the % scale 0 is the no-effect control and ±100 the full control effect; potency means the concentration at half of the fitted maximal effect.

The nature of the assay: cAMP Responsive Elements (CRE) small molecule antagonists, cell-based qHTS assay: qHTS cell viability counter screen (AID 2060913). Further: nearly all actives have a fitted effect of over 40% in size. The conditions noted are these: CRE-bla HEK293T viability, CellTiter-Glo luminescence, 5 h; series mostly up to 92.4 µM; viability change, negative = cytotoxic: at the top concentration. An outline of the steps:
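Viability of NKH477-stimulated (0.25 uM final) CRE-bla HEK293T cells is measured by CellTiter-Glo luminescence following 3 hrs compound exposure at 37 C.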
(In general: Quantitative high-throughput screening tests each substance at several concentrations.)
Consider `CCOC(=O)N(C)C(=O)CSP(=S)(OCC)OCC`, for which the “viability change, negative = cytotoxic” value is -4.71% (inactive). With `ClCBr`, the “viability change, negative = cytotoxic” value was 0.208% (inactive). On to `C=CC(=O)OCC`, for which the “viability change, negative = cytotoxic” value was 7.73% (inactive). On to `[CH3][Sn]([CH3])([Cl])[Cl]`, for which the Potency result was “inactive”. For `N#CC(Br)(Br)C(N)=O`, the “viability change, negative = cytotoxic” value is -15.1% (inactive). Take `Cc1nnc2n1-c1sc(CCC(=O)N3CCOCC3)cc1C(c1ccccc1Cl)=NC2`: the “viability change, negative = cytotoxic” value was -0.132% [at 42.5 µM] (inactive). In the case of `Sc1ccccc1Cl`, the “viability change, negative = cytotoxic” value was -1.16% [at 42.5 µM] (inactive). The same measure, in the same setting: the value for `CCC(C)(C)O` was -2.24% (inactive).

Consider `CC(=O)Nc1ccc2c(c1)Cc1ccccc1-2`, for which the “viability change, negative = cytotoxic” value was -4.22% (inactive).

In the case of `CCCCOC(C)=O`, the “viability change, negative = cytotoxic” value is 3.32% (inactive). Take `Nc1c(Br)cc([N+](=O)[O-])cc1[N+](=O)[O-]`: the “viability change, negative = cytotoxic” value was 4.82% (inactive). Same read-out and setting: next, `Cc1cnc(C2=NC(C)(C(C)C)C(=O)N2)c(C(=O)O)c1` (configuration not stated): -4.65% (inactive); `C=CCC1(C(C)CC)C(=O)NC(=O)NC1=O` (configuration not stated): -1.44% [at 42.5 µM] (inactive); `COc1ccc2[nH]cc(CCN(C(C)C)C(C)C)c2c1`: -1.33% (inactive). For `CC(C)Nc1nc(Cl)nc(NC(C)C)n1`, the Potency result is “inactive”. `BrCBr`: the “viability change, negative = cytotoxic” value is -3.4% (inactive). On the same count and under the same terms, next, `Nc1ccccc1C(=O)Oc1ccc2ccccc2c1`: -21.7% (inactive); `OC(c1ccccc1)(c1ccccc1)C1CCNCC1`: 0.247% [at 42.5 µM] (inactive); `CCC1(CC)C(=O)N=C(O)NC1=O`: -5.31% (inactive). Consider `N#Cc1sc2c(=O)c3ccccc3c(=O)c=2sc1C#N`, for which the Potency was 61.1 µM (active).

Consider `Cc1nnc2n1-c1sc(CCc3ccc(CC(C)C)cc3)cc1C(c1ccccc1Cl)=NC2C` (configuration not stated), for which the “viability change, negative = cytotoxic” value was -21% [at 42.5 µM] (inactive). As to `CC(C)N(C(=O)CCl)c1ccccc1`, the Potency entry was “inactive”. Take `O=Cc1ccc2c(c1)OCO2`: the “viability change, negative = cytotoxic” value was -0.71% (inactive). On to `COP(=O)(OC)O/C(=C\Cl)c1cc(Cl)c(Cl)cc1Cl`, for which the “viability change, negative = cytotoxic” value is -13.9% (inactive). For the compound `N#CNC#N`, the “viability change, negative = cytotoxic” value is -17.1% (inactive).

For the compound `COP(=S)(OC)Oc1ccc(S(=O)(=O)N(C)C)cc1`, the Potency entry is “inactive”. The same measure, in the same setting: the value for `CC(C)N1C(=O)c2ccccc2NS1(=O)=O` was “inactive”.
